Only some compounds are listed: those with a hit (about 18% of all), similar ones and a draw of the others.
DT40 TDP1 no CPT: qHTS for Inhibitors of human tyrosyl-DNA phosphodiesterase 1 (TDP1): qHTS in cells in absence of CPT; DT40 Tdp1-/- hTDP1 cells, no CPT, ATP luminescence, 48 h; Potency, µM (top dose mostly 46.2 µM), for inactives: at the highest dose activity change, negative = growth inhibition, most hits filed as inhibitors; 420,000 tested, 15% active; also: nearly all actives have a fitted effect of over 55% in size
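Chicken DT40 Tdp1-/- cells complemented with human TDP1, screened without camptothecin (DMSO vehicle only), 400 cells/well. Compounds pin-transferred, cells incubated at 37 °C for at least 48 hr. Growth read as ATP-dependent luminescence (CellTiter-Glo, 30 min at RT).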
PLK1 PBD block: blocks phosphopeptide binding to human PLK1 polo-box domain | P53350 | Plk1 PBD binding of FITC phosphopeptide, fluorescence polarization | Potency, µM, for inactives: max response, negative = inhibition, hits mostly inhibitors | 360,000 tested, 2.8% active; also: series mostly up to about 57 µM; nearly all actives have a fitted effect of over 65% in size
Target sequence (P53350 whole entry, looked up, the tested form may be a part): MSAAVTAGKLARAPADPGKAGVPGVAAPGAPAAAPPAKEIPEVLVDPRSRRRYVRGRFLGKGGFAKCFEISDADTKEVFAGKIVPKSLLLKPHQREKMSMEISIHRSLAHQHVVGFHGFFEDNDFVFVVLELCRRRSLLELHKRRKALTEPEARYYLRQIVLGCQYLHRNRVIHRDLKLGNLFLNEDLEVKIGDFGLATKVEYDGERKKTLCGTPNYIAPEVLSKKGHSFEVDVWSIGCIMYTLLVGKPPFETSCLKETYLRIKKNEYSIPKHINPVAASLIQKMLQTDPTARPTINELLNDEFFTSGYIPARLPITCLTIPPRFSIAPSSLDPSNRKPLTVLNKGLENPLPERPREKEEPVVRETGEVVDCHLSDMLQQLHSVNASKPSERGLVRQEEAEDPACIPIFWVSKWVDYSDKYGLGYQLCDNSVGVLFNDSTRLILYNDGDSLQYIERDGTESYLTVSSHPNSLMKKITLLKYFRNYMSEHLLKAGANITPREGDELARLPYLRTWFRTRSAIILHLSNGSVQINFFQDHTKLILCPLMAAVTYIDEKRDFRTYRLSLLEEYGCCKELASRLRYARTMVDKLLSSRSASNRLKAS
TDP1 block: blocks human tyrosyl-DNA phosphodiesterase 1 | Q9NUW8 | recombinant TDP1, AlphaScreen DNA substrate cleavage | Potency, µM (series often up to 130 µM), for inactives: at the highest dose activity change, negative = inhibition, hits mostly inhibitors | 350,000 tested, 0.28% active | AID 485290; also: nearly all actives have a fitted effect of over 40% in size
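E. coli-derived human Tdp1, 1 nM final. Cpd preinc 15 min RT; substrate 15 nM final, 5 min RT; AS bead mix 10 ug/ml final, 10 min RT. Signal loss = tyrosine-FITC cleavage. No-enzyme wells = max signal.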
VDR inh: blocks the human vitamin D receptor; P11473; VDR-SRC2-3 peptide fluorescence polarization, 2 h; Potency, µM, without a hit: max response, negative = inhibition, most hits filed as inhibitors; 400,000 tested, 0.93% active
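Compounds are added to VDR with labelled SRC2-3 coactivator peptide and held 2 h at room temperature. Inhibition of the VDR–peptide interaction is then read as a change in fluorescence polarization.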
KAT2A inh: inhibitors of human GCN5L2 histone acetyltransferase | Q92830 | GCN5L2 HAT assay, ThioGlo1 CoA-SH fluorescence | Potency, µM (top dose mostly 58.9 µM), inactives show at the highest dose activity change, negative = inhibition, hits mostly inhibitors | 390,000 tested, 0.21% active | AID 504327
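GCN5L2 (20nM final) in 50mM HEPES, 0.1mM EDTA pH 7.5, 0.01% Tween-20 was preincubated 15 min at room temperature with compound, then given ThioGlo1 (50uM), H3(1-25) peptide (75uM) and acetyl-CoA (70uM); CoA-thiol fluorescence (Ex340/Em540) was read at 0 and 20 min.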
DT40 TDP1 CPT: growth inhibition of DT40 Tdp1-/-;hTDP1 cells with camptothecin (screen for TDP1 inhibitors). chicken DT40 Tdp1-/-;hTDP1 cells + 20 nM CPT, ATP luminescence, 48 h. AID 686979. 420,000 tested, 12% active. Potency, µM (highest dose often 46.2 µM), for inactives: top-dose activity change, negative = growth inhibition, usual class: inhibitors; also: nearly all actives have a fitted effect of over 55% in size
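Chicken DT40 Tdp1-/- cells stably complemented with human TDP1 were seeded at 400 cells/well in medium containing 20 nM camptothecin, exposed to pin-transferred compounds, and grown at 37 °C for at least 48 hr. Viability was read as ATP luminescence.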
* hit, by the source's call; u = inconclusive; x = no result shown; [ ] = another dose, or the depositor's remark. Calls follow the shape of the dose curve; as a rule, active = well fitted curve in the direction sought with a large enough effect; inconclusive = small, poorly fitted or top-dose-only effect, or another doubt; inactive = no such curve, though single readings can be large; an effect the other way counts as inactive or inconclusive. % is scaled to controls: 0 for no effect and ±100 for the full control effect; potency is read from the fitted curve at half-maximal effect.

SMILES	DT40 TDP1 no CPT	PLK1 PBD block	TDP1 block	VDR inh	KAT2A inh	DT40 TDP1 CPT
CC[N+](C)(C)CC/C=C1/c2ccccc2Sc2ccc(Cl)cc21	-6%	-12%	3%	-4%	-3%	7%
O=C(OCCc1cc2ccccc2c(=O)o1)N1CCOCC1	-15%	9%	1%	10%	-4%	9%
Cc1ccc(S(=O)(=O)N(C)CC(=O)OCC(=O)NC(=O)Nc2ccc3c(c2)OCCO3)cc1	u	27µM*	2%	u	-8%	u
Cc1ccc(NC(=S)N(Cc2ccccc2)Cc2cccs2)c(C)c1	-13%	-22%	-2%	-30%	-7%	-12%
NNC(=O)CS(=O)(=O)c1ccc(Cl)cc1	-3%	-4%	3%	13%	1%	1%
O=C(Nc1ccncc1)C1CC1c1ccccc1 (stereo unspecified)	u	-1%	2%	7%	-4%	16µM*
O=C(Cc1nnc(NC(=O)c2ccccc2)s1)N/N=C/c1ccc(O)cc1	4%	-6%	x	3%	-9%	-3%
O=S(=O)(NCCc1csc(-c2cccnc2)n1)c1cccc(F)c1	-16%	-3%	3%	-16%	1%	-21%
CSc1ncccc1C(=O)OCC(=O)N(C)Cc1ccc(C)cc1	u	-8%	x	x	x	u
CC1(c2ccccc2)NC(=O)N(CC(=O)N2CCN(S(=O)(=O)c3cccc(C(F)(F)F)c3)CC2)C1=O (stereo unspecified)	-5%	-12%	x	5%	x	-24%
CCOC(=O)c1[nH]c2ccccc2c1NC(=O)c1ccc(OC(C)C)cc1	u	x	6%	-4%	-7%	u
Cc1ccccc1NC(=O)C1CCCN(c2ncnc3onc(-c4ccc(F)cc4)c23)C1 (stereo unspecified)	-30%	0%	-1%	-9%	-2%	u
O=C(CSc1nnc(-c2ccco2)n1Cc1ccccc1)c1ccccc1	u	-14%	7%	-21%	-1%	u
CC(=O)Nc1ccc(NC(=O)C(C)OC(=O)c2ccc(C)s2)cc1 (stereo unspecified)	-27%	-7%	5%	18%	-19%	-6%
O=C(Nc1ccc2ncccc2c1)Nc1ccc2ncccc2c1	8.2µM*	0%	x	-2%	-2%	21µM*
CC1(C)OC(=O)C2(Cc3ccc(Br)cc3N3CCCCC32)C(=O)O1 (stereo unspecified)	-13%	x	7%	-4%	x	-17%
Nc1cc(N)c(OCC(F)(F)F)cc1OCC(F)(F)F	9.2µM*	u	4%	u	-4%	2.6µM*
COc1ccc(C(=O)Nc2ccc(N3CCN(c4ccccc4)CC3)c(C(=O)O)c2)cc1	-9%	x	0%	0%	-1%	0%
COc1ccc(-c2cc(C(=O)Oc3ccc(Cl)cc3)c3ccccc3n2)cc1	u	x	-2%[12.3 µM]	-6%	13%	u
O=C(CSc1nc2ccccc2n1CCc1ccccc1)N1CCOCC1	u	6%	5%	0%	-3%	u
CCOc1ccccc1NC(=O)COC(=O)COc1c(Cl)cc(Cl)c2ccc(C)nc12	0%	1%	x	8%	x	-17%
COc1cc(NC(=O)C2CCN(S(=O)(=O)c3ccc(N4CCCC4=O)cc3)CC2)cc(OC)c1	u	30µM*	2%	-25%	-5%	u
O=C(COC(=O)c1ccc(F)c([N+](=O)[O-])c1)NC(=O)NCc1ccccc1	u	u	3%	u	-9%	21µM*
CC(=O)C1CN(S(=O)(=O)c2ccc(C)cc2)C(c2ccccc2)CC1C (stereo unspecified)	u	0%	x	x	x	u
CCC1CN(C(=O)N2CCC(C(=O)NCCC3=CCCCC3)CC2)c2ccccc2O1 (stereo unspecified)	12µM*	x	1%	6%	-5%	16µM*
SMILES	DT40 TDP1 no CPT	PLK1 PBD block	TDP1 block	VDR inh	KAT2A inh	DT40 TDP1 CPT
COc1ccc(Cl)cc1Nc1cc(C)nc2ccccc12	15µM*	-4%	x	-6%	x	u
Cc1ncc(CO)c2c1Oc1nc(-c3ccccc3)nc(SCC(=O)Nc3cccc(O)c3)c1C2	26µM*	-5%	1%	14%	-18%	u
CCn1c(=O)c(C(=O)Nc2ccccc2C)c(O)c2ccccc21	23µM*	-2%	0%	2%	-2%	u
COc1ccc(-c2nc(-c3ccc(NC(=O)c4ccncc4)cc3)no2)cc1OC	7.3µM*	-7%	0%	-16%	2%	5.2µM*
CC(C)C[C@H](NC(=O)c1[nH]cnc1C(=O)N[C@H](C)c1ccccc1)C(=O)OC(C)(C)C	18µM*	0%	10%	-9%	-9%	u
CCc1nc2ccc(C(=O)Nc3cc(-c4ccccc4)ccc3OC)cn2c1N(C)CCC(C)C	21µM*	3%	x	x	x	18µM*
O=C(CCn1c(=O)oc2cc(Cl)ccc21)Nc1ccc(N2CCOCC2)cc1	-27%	-3%	0%[0.0935 µM]	-3%	-1%	-3%
COC(=O)c1ccc(CSc2nc3c(c(=O)[nH]2)CCC3)cc1	21µM*	-13%	6%	21%	-12%	u
COC(=O)c1ccccc1NC(=O)CN(c1ccc(C)cc1)S(C)(=O)=O	4%	-13%	x	-12%	0%	-18%
N#C/C(=C\c1ccc(N2CCCCC2)o1)C(N)=O	-16%	88%	-4%	-1%	2%	-1%
COc1ccc(-c2oc3ncn4nc(-c5ccccc5Cl)nc4c3c2-c2ccc(OC)cc2)cc1	5%	x	-4%[12.3 µM]	-14%	-3%	-2%
Cc1ccc(/C=C2/Sc3ccc(C(=O)NCCN4CCOCC4)cc3NC2=O)cc1	u	8%	3%	-15%	-16%	-23%
CCCCCCCCOC(=O)/C=C/c1c(C)[nH]c(=O)[nH]c1=O	7.3µM*	-3%	0%	-11%	-1%	u
Cc1cc(C)c2sc(N(CCCN(C)C)C(=O)c3ccc(S(=O)(=O)N4CCCc5ccccc54)cc3)nc2c1	9.2µM*	-5%	11%	-6%	-7%	10µM*
CCc1ccccc1Oc1nc(NCc2ccccc2)nc2ccsc12	u	0%	x	x	x	u
Cc1cccc2nc(-c3ccccc3)nc(N[C@@H](CO)c3ccccc3)c12	u	5%	1%	-15%	-18%	u

Screening data (PubChem BioAssay)
